Hit rate of the full screen: of about 190,000 compounds, about 1,300 (0.68%) were called active. The sample holds actives, similar compounds and a random draw of the others, so the mix is not that of the screen. Rule as the data show it: active = inhibition above about 50%; inactive = the rest.
Each compound was assayed against Mannose-6-phosphate isomerase (Homo sapiens) (UniProt P34949) (assay: MPI inhibition at elevated mannose 6-phosphate – biochemical, fluorescence intensity, high mannose 6-phosphate, primary screen (AID 1220)). Conditions: recombinant PMI enzyme, coupled fluorescence intensity; at 20 µM; stronger effect = higher value.
Chain of Mannose-6-phosphate isomerase (Homo sapiens) (P34949 whole entry, looked up): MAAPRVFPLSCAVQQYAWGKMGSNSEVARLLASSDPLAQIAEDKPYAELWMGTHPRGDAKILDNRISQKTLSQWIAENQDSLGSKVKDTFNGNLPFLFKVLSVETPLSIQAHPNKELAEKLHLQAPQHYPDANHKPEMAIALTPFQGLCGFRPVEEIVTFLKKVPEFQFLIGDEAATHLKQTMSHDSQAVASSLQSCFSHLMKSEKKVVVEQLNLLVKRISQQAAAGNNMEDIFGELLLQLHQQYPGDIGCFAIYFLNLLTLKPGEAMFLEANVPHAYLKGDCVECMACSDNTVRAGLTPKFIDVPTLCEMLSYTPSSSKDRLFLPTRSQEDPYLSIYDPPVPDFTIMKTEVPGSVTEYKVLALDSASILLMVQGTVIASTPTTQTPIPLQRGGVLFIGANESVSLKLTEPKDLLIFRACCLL

inhibition, active:
C=CCNC(=S)Nc1cccc(N)c1 57.6%
CCCNC(=O)Nc1cc(OCC)c(N2CCOCC2)cc1OCC 58.7%
COc1ccc(C2=Nc3cccc4cccc(c34)N2)cc1 53.1%
Cc1ccc(-c2ccc(/C=N/N3C(=O)C4C5C=CC(C6CC56)C4C3=O)o2)c([N+](=O)[O-])c1 (configuration not stated) 50.8%
COc1ccc(N)c2c1OCCC2=O 59.8%
COc1ccccc1NC(=O)c1ccc(-c2ccccc2[N+](=O)[O-])o1 52.9%
O=C(C1CCCO1)N(c1ccc(F)cc1)C1C=CS(=O)(=O)C1 (configuration not stated) 52.9%
Cc1nc(SCC(=O)c2ccccc2)n[nH]1 51.2%
Cc1ccc2nc(/C(C#N)=C\c3ccc(N4CCOCC4)o3)[nH]c2c1 59.9%
O=C1CN(C(=O)c2cc(Br)c(Br)s2)c2ccccc2N1 61.5%
Cc1cc(C)nc(NS(=O)(=O)c2ccc(NC(=O)C3COc4ccccc4O3)cc2)n1 (configuration not stated) 54.1%

inhibition, inactive:
Clc1ccc(/C=N/c2c(-c3ccc(Cl)cc3)nc3n2CCS3)cc1 0.3%
Cc1ccc(C(=O)NCc2ccco2)cc1S(=O)(=O)Nc1cccc(C)c1C 0.8%
Cc1ccc(-c2cnc(-c3ccncc3)o2)cc1 -3.1%
COc1ccc(NC(=O)c2ccccc2NC(=O)CSc2ccccc2)cc1 2.1%
COc1ccc(C(=O)N(CN2CCCC2=O)c2ccccc2OC)cc1OC 18.2%
COc1ccc2[nH]c(=O)c(CNc3ccc(C)c(C)c3)cc2c1 48.9%
CC1C(=O)Nc2ccccc2N1C(=O)C1CC1 (configuration not stated) -7.6%
Cc1ccc(C(=O)Nc2ccc(C(=O)N3CCCCC3C)cc2)cc1 (configuration not stated) 1%
COc1ccc(C(NC(C)=O)c2c(O)ccc3ccccc23)cc1OC (configuration not stated) 8.9%
COc1cc(NC(=O)NS(=O)(=O)c2ccc(C)cc2)cc(OC)c1 41%
COc1ccc(C(=O)/C=C/c2ccccc2)c(OC)c1 1.9%
Cc1cc(C)c(S(=O)(=O)Nc2cccc(S(=O)(=O)NC3=NCCC3)c2)c(C)c1 -4.4%
Cc1ccc(-c2cc(C)nc3nc(N)nn23)cc1 4.6%
Cc1cccc2cn[nH]c12 -8.9%
O=C(Sc1cccc2cccnc12)c1ccc(F)cc1 11.3%
Cc1ccc(NC(=O)c2ccc(F)c(S(=O)(=O)N3CCOCC3)c2)cc1F 0.5%
COc1cccc(/C=N/N2CCOCC2)c1O 3.6%
O=C(NCC1OCCCN1S(=O)(=O)c1cc(F)ccc1F)C(=O)NC1CCCCC1 (configuration not stated) -0.8%
COCc1cc(CN2CCN(C)CC2)c(O)c2ncccc12 37.9%
Nc1ccc2c(c1)C/C(=C/c1ccco1)C2=O -39.6%
Cc1cccc(NC(c2ccc(O)cc2)c2ccc3ccc(C)nc3c2O)n1 (configuration not stated) 8.7%
COc1nc(Nc2cccc([N+](=O)[O-])c2)nc(OC)n1 11.7%
O=C(Oc1c(CN2CCOCC2)cc(Cl)c2cccnc12)c1ccc(F)cc1 40.1%
Cc1cc2n(n1)SC(Nc1ccccc1)N2 (configuration not stated) -0.8%
O=C(O)C(=O)Cc1c[nH]c2ccccc12 -4.1%
CC(/C=N/NC(=O)c1cc(-c2ccc(Cl)cc2)nc2ccccc12)=C\c1ccco1 11.8%
O=C(NC1CCCCC1)C(c1ccco1)N(Cc1ccco1)C(=O)c1ccco1 (configuration not stated) -4.5%
COc1ccc(CCNC2CC(=O)N(CCc3ccc(OC)c(OC)c3)C2=O)cc1OC (configuration not stated) 1.6%
N#Cc1c(N2CCCCC2)nc(N2CCCCC2)c2c1CCN(Cc1ccccc1)C2 8%
Cc1ccc(CSC2=NCCN2C(=O)C2CC2)cc1 -1.1%
COc1cc(OC)c2c(c1)C(=O)OC2 -32.4%
O=C1NC(c2ccc(-c3ccccc3[N+](=O)[O-])o2)C(C(=O)c2ccc(F)cc2)C(O)(C(F)(F)F)N1 (configuration not stated) 42.1%
COc1ccc(NC(=O)CN2CCN(CC(=O)Nc3ccc4c(c3)OCO4)CC2)cc1 0.8%
Cc1cc(N/N=C/c2ccccc2O)nc(-c2ccccc2O)n1 48.2%
CC(=O)C1=C(C)OC(N)=C(C#N)C1c1ccncc1 (configuration not stated) -5.8%
COc1ccc(S(=O)(=O)Nc2cc3c4c(oc3c3ccccc23)CCCC4=O)cc1 14.6%
CCOC(=O)N1CCN(S(=O)(=O)c2ccc(C(=O)Nc3ccc4c(c3)C(=O)NC4=O)cc2)CC1 14.7%
CCN(CC)C(=O)c1ccc(Cn2cc([N+](=O)[O-])cn2)o1 0%
CC1(C)CC(=O)C(C=Nc2ccc3c(c2)OCO3)=C(O)C1 14.2%
CC(=O)NC(c1ccc([N+](=O)[O-])cc1)c1c(O)ccc2ccccc12 (configuration not stated) 34.2%
COc1c(O)ccc(C2NC(=O)NC(C)=C2C(=O)Nc2ccccc2C)c1[N+](=O)[O-] (configuration not stated) 49.8%
CN(C)C(=O)c1ccc2c(c1)n(C)c(=O)n2C -6.4%
COc1ccc(C2C3C(=O)N(Cc4ccccc4)C(=O)C3ON2c2ccccc2)c(OC)c1OC (configuration not stated) 15%
COC(=O)CN1C(=O)C2(C(C#N)=C(N)Oc3cc(C)oc(=O)c32)c2ccccc21 (configuration not stated) 7.9%
CCCc1nc2c(=O)[nH]c3ccccc3c2o1 -0.9%
Cc1ccc(-n2c(C)c3c(C)nnc(C)c3c2C)cc1N 44.2%
CCOC(=O)COc1ccc(/C=C/[N+](=O)[O-])c(OCC(=O)OCC)c1 1.7%
COc1cc(C2C(C#N)=C(N)Oc3c2ccc2ccccc32)ccc1OCC(=O)Nc1ccc(C)cc1 (configuration not stated) 24.1%
CCOc1ccc(N(CC(=O)N2CCCC2)S(=O)(=O)c2c(C)noc2C)cc1 0.9%
O=C(CN1CCN(c2ccccc2O)CC1)NC(c1ccccc1)c1ccccc1 15.4%
Cc1c(NC(=O)Oc2ccccc2)sc(=S)n1C -4.6%
COc1ccccc1C(=O)NNC(=O)c1ccccc1F -3.9%
CO[C@H]1C=CO[C@@]2(C)Oc3c(C)c(O)c4c(O)c(c5c(nc6cc(C)ccn65)c4c3C2=O)NC(=O)C(C)=CC=C[C@H](C)[C@H](O)[C@@H](C)[C@@H](O)[C@@H](C)[C@H](OC(C)=O)[C@@H]1C 32.2%
Oc1ccc2ccccc2c1/C=N/Nc1ccccc1 -35.6%
Fc1ccccc1-c1nc2ccccc2[nH]1 -1.9%
O=c1c2ccccc2ncn1CCOc1ccccc1[N+](=O)[O-] -2.8%
COc1ccc(C2CC2/C(=N/OC(=O)c2cccs2)c2ccccc2)cc1 (configuration not stated) 4.3%
COCCNC(=O)/C(C#N)=C/c1ccc(-c2ccc(OC)cc2[N+](=O)[O-])o1 42.2%
CCN(CC)c1nc(-c2ccccn2)nc(-c2ccccc2)c1C#N -5.4%
CCOC(=O)c1sc2nc(CC(=O)OC)nc(N(C)CCc3ccccn3)c2c1C -1.1%
O=C(NCCn1ccc2ccccc21)C1CCCCC1 1.5%
Cn1c(=O)n(Cc2ccc(Cl)cc2)c(=O)c2c1nc1n2CCN1Cc1ccco1 7.4%
CC(C)C(=O)NC(c1cccs1)c1cc([N+](=O)[O-])c2cccnc2c1O (configuration not stated) 46.5%
C=CC[n+]1c(/C=C2\C=Cc3cc(C)ccc3N2CC)ccc2ccccc21 9%
Cc1ccc(NC(=S)N2CCCN(Cc3ccc(F)cc3)C2)c(C)c1 -3.7%
Cc1nc(-c2ccccc2)ccc1C(=O)O 0.4%
O=C1Nc2ccc(S(=O)(=O)N3CCCC3)c3ccc(S(=O)(=O)N4CCCC4)c1c23 32.5%
Cc1cc(C)n(-c2ccc(C(=O)O)cc2)n1 30.6%
O=C1/C(=C\c2cccs2)SC(=S)N1C1CCS(=O)(=O)C1 (configuration not stated) 12%
Cc1cc(C)nc(N/N=C/c2cc3c(cc2[N+](=O)[O-])OCO3)n1 1.3%
O=Cc1ccc(-n2cc(C=O)c3ccccc32)cc1 -5.3%
CCCSc1cc(=O)n(-c2ccc(F)cc2)nc1C(=O)OCC -6%
CCCC1CCC(=NNC(=O)OC(C)(C)C)CC1 (configuration not stated) 2.1%
CCCN1C(=O)/C(=C\C=C2/Sc3ccccc3N2CCO)SC1=S 10.5%
CCOC(=O)N1CCC(NC(=O)c2ccc3c(c2)N(Cc2ccc(C)cc2)CCS3)CC1 24.9%
CNC(=S)N1N=C(c2ccccc2)CC1c1ccccc1Cl (configuration not stated) 1%
Cc1cccc(C(=O)NC2CCN(CC(=O)NCc3cccs3)CC2)c1 -0.6%
Cc1c(Nc2cc(N3CCOCC3)c3nonc3c2[N+](=O)[O-])c(=O)n(-c2ccccc2)n1C 27.1%
CCOCC(=O)Nc1nnc(COCC)s1 -1.8%
O=C(Nc1cccc(S(=O)(=O)N2CCCCC2)c1)c1ccc(OCC2CCCO2)cc1 (configuration not stated) 2.6%
Nc1ccccc1Nc1cc(-c2ccccc2)[nH]n1 28%
CN1CCCN(C(=O)CNC(=O)Cc2ccccc2)CC1 4.9%
CCCC[n+]1ccn(C2=C([O-])c3ccccc3C(=O)/C2=N\S(=O)(=O)c2ccccc2)c1 46.3%
O=S(=O)(NC1CC2CCC1C2)c1ccc2c(c1)OCCO2 (configuration not stated) 3.1%
COc1cc(OC)cc(C(=O)NCC2CCCO2)c1 (configuration not stated) 12.6%
CCCCOc1ccc(CN2CCCCC2)cc1 14.9%

— PubChem BioAssay AID1220 (Sanford-Burnham Center for Chemical Genomics, 2008)
